# Source: the supplement of paper PMC8728848
# Many of the other results were omitted from the sample, so the strongest signals are more common in it than they were.
# Columns and labels:
# Assay in all cases: glycan array binding signal (z-score within array); higher = stronger binding
# Conditions in all cases: glycan notation: IUPAC condensed, linker removed
# [1] = biological target: Fuc(a1-2)Gal(b1-3)[Fuc(a1-4)]GlcNAc(b1-2)Man(a1-3)[Fuc(a1-2)Gal(b1-3)[Fuc(a1-4)]GlcNAc(b1-2)Man(a1-6)]Man(b1-4)GlcNAc(b1-4)GlcNAc
# Method in brief: (§1)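 From the Consortium for Functional Glycomics database, 3228 arrays were curated, keeping only those whose protein sequence was available. Binding is given as a within-array Z-score averaged across arrays sharing a protein sequence and across linkers. Negative Z-scores can be read as non-binding.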
# [2] = biological target: Fuc(a1-2)Gal(b1-3)[Fuc(a1-4)]GlcNAc(b1-3)[Fuc(a1-3)[Gal(b1-4)]GlcNAc(b1-6)]Gal(b1-4)Glc
# Method in brief: as §1
# [3] = biological target: Fuc(a1-2)Gal(b1-4)[Fuc(a1-3)]GlcNAc(b1-3)Gal(b1-4)[Fuc(a1-3)]GlcNAc(b1-3)Gal(b1-4)[Fuc(a1-3)]GlcNAc
# Method in brief: as §1
# [4] = biological target: Fuc(a1-2)Gal(b1-4)[Fuc(a1-3)]GlcNAc(b1-3)GalNAc
# Method in brief: as §1
# Fuc(a1-2)Gal6S(b1-4)Glc = biological target: Fuc(a1-2)Gal6S(b1-4)Glc
# Method in brief: as §1
# [5] = biological target: Fuc(a1-2)[Gal(a1-4)]Gal(b1-4)GlcNAc
# Method in brief: as §1
# [6] = biological target: Fuc(a1-2)[GalNAc(a1-3)]Gal(b1-3)GalNAc(a1-3)[Fuc(a1-2)]Gal(b1-4)GlcNAc
# Method in brief: as §1
# [7] = biological target: Fuc(a1-2)[GalNAc(a1-3)]Gal(b1-3)GlcNAc(b1-3)GalNAc
# Method in brief: as §1
# [8] = biological target: Fuc(a1-2)[GalNAc(a1-3)]Gal(b1-4)[Fuc(a1-3)]GlcNAc(b1-3)GalNAc
# Method in brief: as §1
# [9] = biological target: Fuc(a1-3)[Gal(b1-4)]GlcNAc(b1-6)GalNAc
# Method in brief: as §1
# [10] = biological target: Gal(a1-3)Gal(b1-3)GlcNAc(b1-2)Man(a1-3)[Gal(a1-3)Gal(b1-3)GlcNAc(b1-2)Man(a1-6)]Man(b1-4)GlcNAc(b1-4)GlcNAc
# Method in brief: as §1
# [11] = biological target: Gal(a1-3)Gal(b1-4)[Fuc(a1-3)]GlcNAc(b1-2)Man(a1-3)[Gal(a1-3)Gal(b1-4)[Fuc(a1-3)]GlcNAc(b1-2)Man(a1-6)]Man(b1-4)GlcNAc(b1-4)GlcNAc
# Method in brief: as §1
# [12] = biological target: Gal(b1-3)GlcNAc(b1-3)Gal(b1-3)GlcNAc
# Method in brief: as §1
# [13] = biological target: Gal(b1-3)[Fuc(a1-4)]GlcNAc(b1-3)Gal(b1-4)[Fuc(a1-3)]GlcNAc
# Method in brief: as §1
# [14] = biological target: Gal(b1-3)[Neu5Ac(a2-6)]GalNAc
# Method in brief: as §1
# [15] = biological target: Gal(b1-4)GalNAc(a1-3)[Fuc(a1-2)]Gal(b1-4)GlcNAc
# Method in brief: as §1
# [16] = biological target: Gal(b1-4)GlcNAc(b1-2)[Gal(b1-4)GlcNAc(b1-6)]Man(a1-6)[Gal(b1-4)GlcNAc(b1-2)Man(a1-3)]Man(b1-4)GlcNAc(b1-4)GlcNAc
# Method in brief: as §1
# [17] = biological target: Gal(b1-4)GlcNAc(b1-2)[Gal(b1-4)GlcNAc(b1-6)]Man(a1-6)[GlcNAc(b1-4)][Gal(b1-4)GlcNAc(b1-2)Man(a1-3)]Man(b1-4)GlcNAc(b1-4)GlcNAc
# Method in brief: as §1
# [18] = biological target: Gal(b1-4)GlcNAc(b1-3)Gal(b1-4)[Fuc(a1-3)GlcNAc(b1-6)]Gal(b1-4)Glc
# Method in brief: as §1
# [19] = biological target: Gal(b1-4)GlcNAc(b1-3)[Gal(b1-4)GlcNAc(b1-6)]Gal(b1-4)GlcNAc
# Method in brief: as §1
# Gal3S(b1-4)GlcNAc6S = biological target: Gal3S(b1-4)GlcNAc6S
# Method in brief: as §1
# [20] = biological target: Gal3S(b1-4)[Fuc(a1-3)]Glc
# Method in brief: as §1
# [21] = biological target: Gal3S(b1-4)[Fuc(a1-3)]Glc6S
# Method in brief: as §1
# Gal3S4S(b1-4)GlcNAc = biological target: Gal3S4S(b1-4)GlcNAc
# Method in brief: as §1
# Gal3S6S(b1-4)GlcNAc6S = biological target: Gal3S6S(b1-4)GlcNAc6S
# Method in brief: as §1
# [22] = biological target: GalNAc(b1-3)Gal(a1-4)Gal(b1-4)GlcNAc
# Method in brief: as §1
# Glc(a1-6)Glc(a1-6)Glc = biological target: Glc(a1-6)Glc(a1-6)Glc
# Method in brief: as §1
# [23] = biological target: GlcNAc(a1-4)Gal(b1-4)GlcNAc(b1-3)Gal(b1-4)[Fuc(a1-3)]GlcNAc(b1-3)Gal(b1-4)[Fuc(a1-3)]GlcNAc
# Method in brief: as §1
# [24] = biological target: GlcNAc(b1-2)[GlcNAc(b1-4)]Man(a1-3)[GlcNAc(b1-4)][GlcNAc(b1-2)Man(a1-6)]Man(b1-4)GlcNAc(b1-4)GlcNAc
# Method in brief: as §1
# [25] = biological target: GlcNAc(b1-2)[GlcNAc(b1-6)]Man(a1-6)[GlcNAc(b1-2)Man(a1-3)]Man(b1-4)GlcNAc(b1-4)GlcNAc
# Method in brief: as §1
binder,measurement,setting,value
"GNAT (Pseudomonas aeruginosa), Q9HV14 (protein) MQLSHRPAETGDLETVAGFPQDRDELFYCYPKAIWPFSVAQLAAAIAERRGSTVAVHDGQVLGFANFYQWQHGDFCALGNMMVAPAARGLGVARYLIGVMENLAREQYKARLMKISCFNANAAGLLLYTQLGYQPRAIAERHDPDGRRVALIQMDKPLEP",glycan array binding signal (z-score),[1],2.54
same,glycan array binding signal (z-score),[2],-0.247
same,glycan array binding signal (z-score),[3],-0.411
same,glycan array binding signal (z-score),[4],4.04
same,glycan array binding signal (z-score),Fuc(a1-2)Gal6S(b1-4)Glc,-0.374
same,glycan array binding signal (z-score),[5],-0.398
same,glycan array binding signal (z-score),[6],-0.345
same,glycan array binding signal (z-score),[7],5.4
same,glycan array binding signal (z-score),[8],4.86
same,glycan array binding signal (z-score),[9],5.07
same,glycan array binding signal (z-score),[10],2.69
same,glycan array binding signal (z-score),[11],4.4
same,glycan array binding signal (z-score),[12],0.929
same,glycan array binding signal (z-score),[13],-0.315
same,glycan array binding signal (z-score),[14],0.421
same,glycan array binding signal (z-score),[15],-0.14
same,glycan array binding signal (z-score),[16],1.21
same,glycan array binding signal (z-score),[17],-0.222
same,glycan array binding signal (z-score),[18],0.293
same,glycan array binding signal (z-score),[19],-0.269
same,glycan array binding signal (z-score),Gal3S(b1-4)GlcNAc6S,-0.322
same,glycan array binding signal (z-score),[20],-0.301
same,glycan array binding signal (z-score),[21],6.54
same,glycan array binding signal (z-score),Gal3S4S(b1-4)GlcNAc,-0.461
same,glycan array binding signal (z-score),Gal3S6S(b1-4)GlcNAc6S,-0.379
same,glycan array binding signal (z-score),[22],-0.284
same,glycan array binding signal (z-score),Glc(a1-6)Glc(a1-6)Glc,-0.33
same,glycan array binding signal (z-score),[23],3.72
same,glycan array binding signal (z-score),[24],-0.318
same,glycan array binding signal (z-score),[25],-0.257
